Values joined by “and” are separate entries in the source; they are usually repeats but may differ in a detail not shown here. Equal values may be shown once. Inconclusive results are not listed. A number with no mark means an inactive call. Active and inactive are the calls of the source. Unless noted, calls follow the shape of the dose curve; as a rule, active = well fitted curve in the direction sought with a large enough effect; inconclusive = small, poorly fitted or top-dose-only effect, or another doubt; inactive = no such curve, though single readings can be large; an effect the other way counts as inactive or inconclusive.
assay: qHTS assay for small molecule agonists of the antioxidant response element (ARE) signaling pathway measured by Nrf2-dependant transcriptional activity (AID 720636; active = well fitted curve in the direction sought with a large enough effect in the repeat runs; an effect the other way counts as inactive or inconclusive; also: % of control where 0% means no effect); settings: ARE-luc HepG2, Nrf2 luciferase reporter, 16 h; series mostly up to 92.4 µM
Procedure, shortened: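 Quantitative HTS format in HepG2 cells stably expressing an ARE-luciferase reporter; 16 hr compound treatment at 37 C, luciferase signal detected with ONE-Glo.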

Row | Structure (SMILES) | outcome
1 | COP(=S)(OC)SCN1C(=O)c2ccccc2C1=O | inactive
2 | [N-]=[N+]=CC(=O)OC[C@H](N)C(=O)O | inactive
3 | Nc1ccc([As](=O)(O)O)cc1 | inactive
4 | COP(=S)(OC)Oc1ccc(SC)c(C)c1 | inactive
5 | O=C1c2ccccc2C(=O)C1C(=O)C(c1ccccc1)c1ccccc1 | inactive
6 | CC1(C)C(C=C(Cl)Cl)C1C(=O)OC(C#N)c1cccc(Oc2ccccc2)c1 (centres undefined) | inactive
7 | Nc1nc(N)nc(NC2CC2)n1 | inactive
8 | COP(=S)(OC)Oc1cc(Cl)c(Cl)cc1Cl | inactive
9 | CC(C)(C)c1ccc(O)cc1 | inactive
10 | Clc1ccc(C(c2ccc(Cl)cc2)C(Cl)(Cl)Cl)cc1 | inactive

assay: qHTS assay for small molecule agonists of the antioxidant response element (ARE) signaling pathway measured by Nrf2-dependant transcriptional activity - cell viability counter screen (AID 720653; active = well fitted curve in the direction sought with a large enough effect in the repeat runs; an effect the other way counts as inactive or inconclusive; also: % is scaled to controls: 0 for no effect and ±100 for the full control effect); settings: ARE-bla HepG2 viability, CellTiter-Glo ATP luminescence, 16 h; stronger effect = lower value
Procedure, shortened: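 Cytotoxicity counter screen: intracellular ATP quantified by CellTiter-Glo luminescence in the same ARE-bla HepG2 plates, after 16 h compound exposure and a 2 h beta-lactamase substrate step.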

Row | Structure (SMILES) | max response
11 | COP(=S)(OC)SCN1C(=O)c2ccccc2C1=O | 3.01%
12 | [N-]=[N+]=CC(=O)OC[C@H](N)C(=O)O | -15%
13 | Nc1ccc([As](=O)(O)O)cc1 | -9.13%
14 | COP(=S)(OC)Oc1ccc(SC)c(C)c1 | -8.21% and -17%
15 | O=C1c2ccccc2C(=O)C1C(=O)C(c1ccccc1)c1ccccc1 | -16.2%
16 | CC1(C)C(C=C(Cl)Cl)C1C(=O)OC(C#N)c1cccc(Oc2ccccc2)c1 (centres undefined) | -2.42%
17 | Nc1nc(N)nc(NC2CC2)n1 | 14.5%
18 | COP(=S)(OC)Oc1cc(Cl)c(Cl)cc1Cl | -0.922%
19 | CC(C)(C)c1ccc(O)cc1 | -7.43%
20 | Clc1ccc(C(c2ccc(Cl)cc2)C(Cl)(Cl)Cl)cc1 | -18.5% and -23.5%
21 | O=C1c2ccccc2C(=O)c2ccccc21 | -5.47%

assay: qHTS Assay for Identifying Gametocytocidal Compounds (AID 743244);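 also: % is scaled to controls: 0 for no effect and ±100 for the full control effect; actives lower the fluorescent signal which means gametocytes are killed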; settings: P. falciparum 3D7 stage III-V gametocytes, alamarBlue, 72 h; max response: stronger effect = lower value
Procedure, shortened: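 3D7 gametocytes, stages III–V, 20,000/well; cpd 72 h, 37 °C/5% CO2; + alamarBlue 24 h; fluor. Ex 525/Em 598.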

Row | Structure (SMILES) | max response
22 | O=C(Nc1ccc(Br)cc1)c1cc(Br)cc(Br)c1O | 3.6%
23 | COP(=S)(OC)SCN1C(=O)c2ccccc2C1=O | -4.68%
24 | CC(=O)N1CCN(c2ccc(OC[C@H]3CO[C@](Cn4ccnc4)(c4ccc(Cl)cc4Cl)O3)cc2)CC1 | 0.452%
25 | O=C1CN=C(c2ccccc2)c2cc([N+](=O)[O-])ccc2N1 | 13.6%
26 | CCC1(CC)C(=O)C=CNC1=O | -13.9%
27 | C[C@]12CC[C@@H]3c4ccc(OC(=O)N(CCCl)CCCl)cc4CC[C@H]3[C@@H]1CC[C@@H]2O | -1.39%
28 | Clc1ccc2c(c1)C(c1ccccc1)=NCc1nncn1-2 | 5.88%
29 | Cc1nnc2n1-c1ccc(Cl)cc1C(c1ccccc1)=NC2 | 35.3%
30 | CCC1(c2ccccc2)C(=O)N(COC)C(=O)N(COC)C1=O | -2.08%
31 | O=C(O)c1ccccc1S | 58.9%
32 | CN1C(=O)CC(=O)N(c2ccccc2)c2cc(Cl)ccc21 | 16.1%
33 | NC1=NC(=O)C(c2ccccc2)O1 (centres undefined) | -7.8%
34 | O=C1Nc2ccc(Cl)cc2C(c2ccccc2Cl)=NC1O (centres undefined) | 16.1%
35 | C#C[C@]1(O)CC[C@H]2[C@@H]3CCC4=CC(=O)CC[C@]4(C)[C@H]3CC[C@@]21C | 15.4% and 2.46%
36 | Nc1nc(N)nc(NC2CC2)n1 | -8.01%
37 | O=c1oc2ccccc2c(O)c1Cc1c(O)c2ccccc2oc1=O | 2.96%
38 | COP(=S)(OC)Oc1cc(Cl)c(Cl)cc1Cl | -2.95% and 7.49%
39 | c1ccc2c(c1)sc1ccccc12 | 5.76%
40 | COP(=S)(OC)Oc1ccc(S(=O)(=O)N(C)C)cc1 | 17.5%
41 | COc1c2c(cc3c1OCO3)CCN(C)C2 | 7.33%
42 | Clc1ccc(C(c2ccc(Cl)cc2)C(Cl)(Cl)Cl)cc1 | 0.742%
43 | O=C1c2ccccc2C(=O)c2ccccc21 | -6.63%

assay: qHTS assay for cell viability of HEK293 cells (AID 743288); settings: ATP luminescence (CellTiter-Glo), 18 h, stronger effect = lower value; also: % is scaled to controls: 0 for no effect and ±100 for the full control effect; nearly all actives have a fitted effect of over 50% in size
Procedure, shortened: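 Environmental chemicals tested in qHTS format against parental HEK293 cells; 18 h treatment, 37 C; read-out ATP luminescence (CellTiter-Glo), 30 min RT development.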

Row | Structure (SMILES) | max response
44 | COP(=S)(OC)SCN1C(=O)c2ccccc2C1=O | -19.3%
45 | [N-]=[N+]=CC(=O)OC[C@H](N)C(=O)O | 0.519%
46 | Nc1ccc([As](=O)(O)O)cc1 | -4.94%
47 | COP(=S)(OC)Oc1ccc(SC)c(C)c1 | 2.92% and -23.3%
48 | O=C1c2ccccc2C(=O)C1C(=O)C(c1ccccc1)c1ccccc1 | -28.7%
49 | CC1(C)C(C=C(Cl)Cl)C1C(=O)OC(C#N)c1cccc(Oc2ccccc2)c1 (centres undefined) | -3.3%
50 | Nc1nc(N)nc(NC2CC2)n1 | -3.61%
51 | COP(=S)(OC)Oc1cc(Cl)c(Cl)cc1Cl | -11.5%
52 | CC(C)(C)c1ccc(O)cc1 | 3.38%
53 | Clc1ccc(C(c2ccc(Cl)cc2)C(Cl)(Cl)Cl)cc1 | -17.1%
54 | O=C1c2ccccc2C(=O)c2ccccc21 | -16.3%

assay: qHTS assay for cell viability of the p53RE-bla HCT-116 cell line (AID 743292); settings: p53RE-bla HCT-116 viability, ATP luminescence, 16 h; series mostly up to 95 µM; also: nearly all actives have a fitted effect of over 55% in size; also: potency is read from the fitted curve at half-maximal effect
Procedure, shortened: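 Viability of compound-treated p53RE-bla HCT-116 cells is taken from ATP-dependent luciferase luminescence. Treatment lasts 16 h at 37 C after a 5 h settling period; detection follows 30 min at room temperature.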

Row | Structure (SMILES) | Potency
55 | COP(=S)(OC)SCN1C(=O)c2ccccc2C1=O | inactive
56 | [N-]=[N+]=CC(=O)OC[C@H](N)C(=O)O | inactive
57 | Nc1ccc([As](=O)(O)O)cc1 | inactive
58 | COP(=S)(OC)Oc1ccc(SC)c(C)c1 | inactive
59 | O=C1c2ccccc2C(=O)C1C(=O)C(c1ccccc1)c1ccccc1 | inactive
60 | CC1(C)C(C=C(Cl)Cl)C1C(=O)OC(C#N)c1cccc(Oc2ccccc2)c1 (centres undefined) | inactive
61 | Nc1nc(N)nc(NC2CC2)n1 | inactive
62 | COP(=S)(OC)Oc1cc(Cl)c(Cl)cc1Cl | inactive
63 | Clc1ccc(C(c2ccc(Cl)cc2)C(Cl)(Cl)Cl)cc1 | 50.1 µM (active)
64 | O=C1c2ccccc2C(=O)c2ccccc21 | inactive
